High-throughput results: PubChem BioAssay, National Center for Advancing Translational Sciences (NCATS)
TGFb inhibitor = inhibitors of TGF-b signaling; HepG2 CAGA-GFP TGF-b/SMAD3 reporter, GFP fluorescence, 18 h; TGF-beta stimulated, 500 pg/mL final; Potency, µM (series often up to 46.1 µM), for the others: top-dose activity, negative = inhibition, hits mostly inhibitors; 1.2% of 410,000 active; also: % is scaled to controls: 0 for no effect and ±100 for the full control effect; nearly all actives have a fitted effect of over 65% in size
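Per well, imaged GFP fluorescence of HEPG2 CAGA-GFP cells gives the signal; cells get compound, then TGF-beta (500 pg/mL final), 18 h at 37 degrees C; %Activity versus -TGF-beta and +DMSO controls.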
KB-3-1 cytotox = KB-3-1 parental cell cytotoxicity; KB-3-1 viability, CellTiter-Glo ATP luminescence, 72 h; 1.4% of 400,000 active; Potency, µM (series often up to 46.1 µM), usual class: cytotoxic; AID 1347075; also: % is scaled to controls: 0 for no effect and ±100 for the full control effect; nearly all actives have a fitted effect of over 60% in size
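Here the drug-naive KB-3-1 line serves as comparator for MDR sub-line selectivity; cells received compound titrations, 72 h at 37 °C, then CellTiter-Glo readout.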
ATXN2 expr inh = reduces ATXN2 reporter expression in HEK-293 cells. HEK-293 ATXN2-luciferase reporter, luminescence, 24 h. Potency, µM (top dose mostly 57 µM), inactives show top-dose activity change, negative = inhibition, usual class: inhibitors. 0.72% of 360,000 active; also: % is scaled to controls: 0 for no effect and ±100 for the full control effect; nearly all actives have a fitted effect of over 55% in size
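ATXN2-luciferase reporter cells (luciferase flanked by upstream and downstream ATXN2 gene portions) were treated 24 h at 37 °C with compounds at up to 57 uM. SteadyGlo luminescence gave expression; GF-AFC fluorescence gave viability.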
KB-V1 cytotox = KB-V1 MDR subline cytotoxicity; 3.4% of 400,000 active; KB-V1 MDR cells viability, CellTiter-Glo, 72 h; Potency, µM (highest dose often 46.1 µM), actives largely listed as cytotoxic; AID 1347076; also: % is scaled to controls: 0 for no effect and ±100 for the full control effect; nearly all actives have a fitted effect of over 60% in size
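KB-V1 cells (P-gp-expressing MDR subline of KB-3-1) in phenol-red-free DMEM with 10% FBS were exposed to library compounds over a concentration series for 72 h at 37 degrees C. Viability read by CellTiter-Glo luminescence; concentration-effect curves fitted after normalization.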
HepG2 tox = counter-screen for TGF-b inhibitors: cytotoxicity in HepG2 cells | Potency, µM (doses to about 46.1 µM), for inactives: at the highest dose activity change, negative = cytotoxicity, hits mostly cytotoxic | 0.76% of 410,000 active | AID 588856 | HepG2 CAGA-GFP viability, ATP luminescence, 18 h
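CellTiter-Glo luminescence gave cytotoxicity after 18 hours at 37 degrees C. The cells were HepG2 CAGA-GFP in 1% FBS DMEM, stimulated with 500 pg/mL TGF-beta after compound addition. %Activity was normalised to no-cell wells (complete cell-killing) and DMSO (no toxicity), and curves were fitted and classified.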
S2 tox = viability counter-screen for ATXN expression inhibitors; S2 cells (HEK-293 line with an ATXN2-luciferase reporter) viability, CellTiter-Fluor protease fluorescence, 24 h; Potency, µM (titrated, usually from 56.7 µM), usual class: cytotoxic; 0.49% of 400,000 active; also: nearly all actives have a fitted effect of over 40% in size
* hit, by the source's call; i = inactive; ? = inconclusive; nt = no result given; [ ] = dose if it differs, or a comment. The list is not random: actives were taken first. Their share in the collection is about 5.9%. Calls follow the shape of the dose curve; as a rule, active = well fitted curve in the direction sought with a large enough effect; inconclusive = small, poorly fitted or top-dose-only effect, or another doubt; inactive = no such curve, though single readings can be large; an effect the other way counts as inactive or inconclusive. Potency is read from the fitted curve at half-maximal effect.

SMILES	TGFb inhibitor	KB-3-1 cytotox	ATXN2 expr inh	KB-V1 cytotox	HepG2 tox	S2 tox
Cc1ccccc1-c1ccc(CN2C(C(C)C)C(=O)N(Cc3cn(CCC4OCCO4)nn3)CCS2(=O)=O)cc1 (stereo not given)	?	i	?	?	0%	?
Cc1[nH]n(-c2ccc([N+](=O)[O-])cc2)c(=O)c1C=NCCc1ccc(S(N)(=O)=O)cc1	3%	?	-18%	i	-25%	i
Cc1ccc(NC(=O)c2oc3ccc(S(=O)(=O)N4CCCCC4)cc3c2C)c(C)c1	1%	i	-6%	i	1%	i
COc1ccc2c(c1)-c1nc(-n3ncc(C(=O)NCc4cccc(C)n4)c3C3CC3)ncc1CC2	nt	nt	nt	nt	nt	i
CC1(C)CC(=O)C2=C(C1)c1c(ccc3ncccc13)NC2c1cccs1 (stereo not given)	-19%	3.7µM*	5%	5.8µM*	2%	?
O=S1(=O)C2CC3CCC2(CN1Cc1ccccc1)O3 (stereo not given)	-9%	nt	nt	nt	10%	nt
CCOc1ccc2ncc3c(-c4ccc(C)cc4)nn(-c4cccc(F)c4)c3c2c1	18%	i	13%	i	1%	i
COC(=O)c1ccc(COc2ccccc2/C=N/NS(=O)(=O)c2ccc(C)cc2)cc1	-2%	i	14%	18µM*	-11%	i
COc1ccc(-c2ccnc(-n3ncc(C(=O)NC(C)(C)CO)c3C3CC3)n2)cc1F	nt	nt	nt	nt	nt	i
O=C(Nc1ccncc1)C1CCN(S(=O)(=O)c2ccc(Cl)c(C(F)(F)F)c2)CC1	-28%	5.8µM*	-17%	?	-22%	i
O=C(CN1CCN(Cc2ccc(F)cc2)C1=O)NCc1ccc(F)cc1	-5%	i	-8%	i	3%	i
Cc1ccc(-c2noc(C3CCCN(C(=O)c4c(F)cccc4F)C3)n2)cc1 (stereo not given)	-28%	i	4%	16µM*	-1%	i
Cc1ccc(CCNc2ncnc3onc(-c4ccc(Cl)cc4)c23)cc1	25%	i	6%	i	7%	i
CCS(=O)(=O)NCc1c(C)ncc2c1CCN(C(=O)c1ccc(F)cc1)C2	nt	nt	nt	nt	nt	i
CCC(=O)Nc1ccc(S(=O)(=O)NC[C@H]2O[C@@H](n3cnc4c(=O)[nH]c(N)nc43)[C@H](O)[C@@H]2O)cc1	8%	i	3%	i	6%	i
CC(=O)c1cccc(NC(=O)c2sc(-n3nc(C)c(Cc4ccccc4)c3C)nc2C)c1	-61%	nt	nt	nt	-13%	nt
CCOc1ccc(NC(=O)CCNS(=O)(=O)c2ccc3c(c2)CCCC(=O)N3)cc1	5%	i	-6%	i	-8%	i
COc1ccc(CCNC(=O)C2CCN(S(=O)(=O)N3CCOCC3)CC2)cc1OC	?	i	2%	i	20%	i
CCC(C)n1c(=O)c(C(=O)Nc2ccccc2S(N)(=O)=O)c(O)c2ccccc21 (stereo not given)	?	16µM*	?	?	0%	?
Cc1ccc(S(=O)(=O)N2CCN(C(=O)COC(=O)c3ccccc3Cl)CC2)c(C)c1	1%	i	5%	i	0%	i
O=C(Cn1ccc2cc(S(=O)(=O)N3CCCC3)ccc21)NCc1ccc(Cl)cc1	-19%	i	8%	i	-29%	i
Cc1ccc(OCC(=O)N2CCc3ccccc32)c([N+](=O)[O-])n1	-3%	23µM*	6%	i	-12%	i
CC(=O)Nc1ccc(OCC(O)CN2CCN(S(=O)(=O)c3ccc(NC(C)=O)cc3)CC2)cc1 (stereo not given)	13%	i	-2%	i	-3%	i
Clc1cccc(N2CCN(c3ncnc4c3nc3n4CCCCC3)CC2)c1	?	13µM*	18µM*	15µM*	-47%	nt
O=C(CCc1ccccc1)NC1CC(=O)N(c2cccc(F)c2)C1 (stereo not given)	1%	nt	nt	nt	2%	nt
SMILES	TGFb inhibitor	KB-3-1 cytotox	ATXN2 expr inh	KB-V1 cytotox	HepG2 tox	S2 tox
CCCCS(=O)(=O)NC(=O)C1(C)CCN1C(=O)C/C=C/c1ccccc1 (stereo not given)	3%	i	11%	i	-7%	i
Cc1ccc(S(=O)(=O)NCC(=O)N/N=C/c2ccccc2O)cc1	2%	i	14µM*	i	-7%	i
COc1ccc(C(=O)Nc2nccs2)cc1	4%	i	20%	i	-20%	i
COc1ccccc1Nc1nnc(SCC(=O)N2CCCC2)s1	-2%	i	28%	13µM*	-7%	i
O=C(Nc1ccc(Oc2cccnc2)cc1)C1CCN(Cc2ccc(F)cc2)CC1	?	nt	-20%	nt	-37%	i
C=CCc1ccc(OCC(O)CN2CCC(Cc3ccccc3)CC2)c(OC)c1 (stereo not given)	?	i	-28%	21µM*	-38%	?
Cc1ccc(CN2CCc3c(OCc4ccc(F)cc4)cccc3C2=O)cc1	-101%	?	-33%	5.8µM*	-34%	i
Clc1ccc(Cn2ncc3c(NCc4ccccc4)ncnc32)cc1	2%	5.2µM*	-24%	6.5µM*	-30%	?
CC(=O)Nc1cccc(NC(=O)c2ccccc2OCc2c(C)noc2C)c1	-19%	i	10%	i	2%	i
Cc1ccc(-c2cc(C(=O)N3CCCc4ccccc43)c3ccccc3n2)cc1	8%	?	2%	23µM*	-12%	i
Cc1ccc(NC(=O)c2c(C(F)(F)F)nn(C)c2SCc2ccc(Cl)cc2)cc1C	?	?	-19%	8.2µM*	-1%	i
COc1ccccc1NC(=O)CSc1nnc(NC(=O)NC2CCCCC2)s1	18µM*	nt	nt	nt	-17%	nt
CC(C)N(C(=O)CSc1nnc(-c2cc3ccccc3cc2O)n1Cc1ccco1)C(C)C	?	15µM*	-15%	3.3µM*	-3%	?
Cc1cc(C)cc(NC(=O)CN2C(=O)c3ccccc3Sc3ccc(C(=O)N4CCCC4)cc32)c1	-16%	i	2%	i	-19%	?
Clc1ccc2c(c1)[C@H]1OCC[C@H]1[C@@H](c1ccco1)N2	1%	i	45%	i	-25%	i
CC(C)N(C(=O)[C@H]1C[C@H](CC(=O)NCCCN(C)C)C(=O)N2CCc3c([nH]c4cc(-c5ccco5)ccc34)[C@]12C)C(C)C	?	i	?	i	20µM*	32µM*
NC(=O)c1cnn2c(C(F)(F)F)cc(-c3ccc(F)cc3)nc12	-28%	i	-6%	13µM*	-2%	i
